Assay results published in PubChem BioAssay (Tox21).
Inconclusive results are not listed. Values without a mark were called inactive. The source made the active and inactive calls. Calls follow the shape of the dose curve; as a rule, active = well fitted activation curve with a large enough effect in the repeat runs; inconclusive = weak or mixed curves; inactive = no such curve, though single readings can be large or run the other way.

Experiment: qHTS assay for small molecules that induce genotoxicity in human embryonic kidney cells expressing luciferase-tagged ATAD5 (AID 651632); also: nearly all actives have a fitted effect of over 15% in size
Conditions: HEK293T ATAD5-luciferase induction, 16 h; series mostly up to 83.3 µM; activation: at the top concentration
Method in brief: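 Luminescence read-out: after 16 hr compound exposure at 37C, ATAD5-luciferase HEK293T cells received Amplite, 30 min RT, then CCD imaging. A rise in signal marks genotoxic stress.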
% is scaled to controls: 0 for no effect and ±100 for the full control effect.

SMILES | activation | Potency
Oc1ccc(Cl)c2c1CCC2 | -1.37% | 
O=c1[nH]c(=O)n([C@H]2C[C@H](O)[C@@H](CO)O2)cc1/C=C/Br | 1.42% | 
Nc1nc(/C(=C/CC(=O)O)C(=O)N[C@@H]2C(=O)N3C(C(=O)O)=CCS[C@H]23)cs1 | 3.92% | 
SC1CCCCC1 | 0.847% [at 95.3 µM] | 
C[C@H](Cc1ccc(O)c(O)c1)[C@@H](C)Cc1ccc(O)c(O)c1 | 0.639% | 
COc1cccc2c1[C@@H]1CN(CCCCn3c(=O)[nH]c4c(sc5ncc(-c6ccccc6)nc54)c3=O)C[C@@H]1CO2 | -11.1% | 
CON=C1C[C@]2(C[C@@H]3C[C@@H](C/C=C(\C)C[C@@H](C)/C=C/C=C4\CO[C@@H]5[C@H](O)C(C)=C[C@@H](C(=O)O3)[C@]45O)O2)O[C@H](/C(C)=C/C(C)C)[C@H]1C |  | inactive
CC(C)[N+]1(C)[C@@H]2CC[C@H]1CC(OC(=O)C(CO)c1ccccc1)C2 (some centres not stated) |  | inactive
CC(C)Cc1ccc([C@H](C)C(=O)O)cc1 | 2.96% | 
Cc1ccc(C(C)(C)c2ccc(C)cc2)cc1 | -1.23% | 
Nc1c(CC(=O)O)cccc1C(=O)c1ccccc1 |  | inactive
CC(=O)NC[C@H]1CN(c2ccc(N3CCOCC3)c(F)c2)C(=O)O1 | -2% | 
CCCCCCCCCCCCN1CCCC1=O | -1.36% | 
O=C(O)COc1ccc(C(=O)c2cccs2)c(Cl)c1Cl |  | inactive
O=C1CCC(c2ccc(-n3ccnc3)cc2)=NN1 | 4.13% | 
O=[N+]([O-])c1ccc(O)c2ncccc12 | -6.2% | 
CC(C)C[C@H](NC(=O)[C@@H](COC(C)(C)C)NC(=O)[C@H](Cc1ccc(O)cc1)NC(=O)[C@H](CO)NC(=O)[C@H](Cc1c[nH]c2ccccc12)NC(=O)[C@H](Cc1cnc[nH]1)NC(=O)[C@@H]1CCC(=O)N1)C(=O)N[C@@H](CCCN=C(N)N)C(=O)N1CCC[C@H]1C(=O)NNC(N)=O |  | inactive
CC[C@@H](C(=O)[C@@H](C)[C@@H](O)[C@H](C)CCc1ccc(C)c(O)c1C(=O)O)[C@H]1O[C@](CC)([C@H]2CC[C@](O)(CC)[C@H](C)O2)C[C@@H]1C | -20.7% | 
CCCCC/C=C\C=C\C(=O)OCC | 2.98% [at 95.3 µM] | 

SMILES | activation | Potency
CCCn1c(=O)[nH]c(=O)c2[nH]cnc21 | 1.33% | 
CO[C@H]1C[C@@H]2CC[C@@H](C)[C@@](O)(O2)C(=O)C(=O)N2CCCC[C@H]2C(=O)O[C@H]([C@H](C)C[C@@H]2CC[C@@H](O)[C@H](OC)C2)CC(=O)[C@H](C)C=C(C)[C@@H](O)[C@@H](OC)C(=O)[C@H](C)C[C@H](C)/C=C/C=CC=C1C |  | inactive
CC(=O)OCC(=O)[C@@]1(O)CC[C@H]2[C@@H]3CCC4=CC(=O)CC[C@]4(C)C3=CC[C@@]21C | 2.9% | 
O=C(O)c1ccc(NC2OC[C@@H](O)[C@H](O)[C@H]2O)cc1 (some centres not stated) | -0.939% | 
O=C1CCCCCCCCCCCCCC1 | -3.08% | 
C/C(=C(/CCO)SSCC1CCCO1)N(C=O)Cc1cnc(C)nc1N (configuration not stated) |  | inactive
CN(Cc1ccccc1)Cc1ccccc1 | 2.33% | 
CCCCCCCC[N+](C)(C)CCCCCCCC |  | inactive
CO[C@H](C(=O)[C@@H](O)[C@@H](C)O)C1Cc2cc3cc(O[C@H]4C[C@@H](O[C@H]5C[C@@H](O)[C@H](O)[C@@H](C)O5)[C@@H](O)[C@@H](C)O4)c(C)c(O)c3c(O)c2C(=O)[C@H]1O[C@H]1C[C@@H](O[C@H]2C[C@@H](O[C@H]3C[C@](C)(O)[C@H](O)[C@@H](C)O3)[C@H](O)[C@@H](C)O2)[C@H](O)[C@@H](C)O1 (some centres not stated) |  | inactive
CC(C)(O/N=C(\C(=O)N[C@@H]1C(=O)N2C(C(=O)[O-])=C(C[n+]3ccccc3)CS[C@H]12)c1csc(N)n1)C(=O)O | 2.73% [at 39.1 µM] | 
Cc1cccc(C)c1NC(=O)C1CCCCN1C (configuration not stated) | 2.56% | 
C[C@@H]1O[C@@H]1P(=O)(O)O | 3.19% | 
c1ccc2c(c1)OCC(CN1CCCCC1)O2 (configuration not stated) | 1.42% | 
C=C1C(=C/C=C2\CCC[C@]3(C)[C@@H]([C@H](C)CCCC(C)C)CC[C@@H]23)C[C@@H](O)C[C@@H]1O | -10.1% | 
N=C(N)n1cccn1 | -1.56% | 
CCCC(CCC)C(=O)OC1C[C@H]2CC[C@@H](C1)[N+]2(C)C (some centres not stated) |  | inactive
C[N+](C)(C)CCOP(=O)(O)OP(=O)([O-])OC[C@H]1O[C@@H](n2ccc(N)nc2=O)[C@H](O)[C@@H]1O |  | inactive
CN(C)CCC(O)(c1ccccc1)c1ccccc1Cl (configuration not stated) | -2.38% | 
